Results as given in the supplement of paper PMC11417369.
In all, about 25,000 sequences were measured (“ln(normalized median fluorescence intensity)”: median about 9.7, highest 2% from about 11 on). The sample as a whole holds a higher share of the highest values than the screen did.

Test system: PfAP2-HC AP2 domain (GST-tagged)
Test: gcPBM binding intensity (ln(normalized median fluorescence intensity)); higher = stronger DNA binding
In short: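 Binding intensity values are the highest Masliner-normalised natural-log median intensity among replicate spots of either probe orientation. The binding step lasted 1 h in 1× PBS with 1% milk, 0.2 mg/ml BSA, 0.5% salmon testes DNA and 0.03% Triton X-100, using GST-tagged P. falciparum DNA-binding domains expressed in E. coli on an Agilent 4 × 180k array of primer-extended double-stranded 36-bp intergenic genomic probes plus negative controls. Alexa488 anti-GST antibody and a 488 nm scan detected bound protein.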

Sequence | gcPBM binding intensity (ln)
ATCTTTTATATATTCACACATAAAATTATACAGATA [CACACA_site5277] | 9.46
TATTAAACTGGACACACACACACACCCATATATAAA [CACACA_site4579] | 11.2
ATAAATATGGAGCACACACACATAAACATACATATA [CACACA_site421] | 11.1
ATAATATATATATAAACACACAAAAAAAATTATATA [CACACA_site1534] | 9.86
AATAAGTATACACATACACACACACCCAAAAAAAAA [CACACA_site8034] | 11
TACATACACAGACACACACACATATATATATATATA [CACACA_site3557] | 10.9
AATAAGCAGAAACACACACACAAAAAAAAAAAAAAA [CACACA_site719] | 10.1
TATCATGGGTGTATTTCACACACGGATAATCATTTA [CACACA_site8211] | 9.83
TATATATATATATACACACACACACCCCAAAGCGTA [CACACA_site64] | 11.1
AAAAAAAAAAAAAATACACACACATAAAAAAAAAAA [CACACA_site8555] | 10.9
TTATCATTTTAATGGTGTACTCAATAAAAACTTTAA [XGTACX_site4595] | 9.13
GTAGAGAAAAAAATGTGGACACAAAAAATAAAAAGG [XGTACX_site4058] | 9.79
AAAAATCAATTAGAAGAACACACGTAAATTTTTTTT [CACACA_site2396] | 9.76
TATTTATACACGCACACACACTTATACATTTATATA [CACACA_site7543] | 10.8
TATTAATTTTTTTTTTTTTTTTTTTTTTTTTTTTTT [CACACA_negctrl_site1329] | 9.26
GTTTCAAAATTAAACACACACAAAAAAAAAAAAAAA [CACACA_site2680] | 9.72
AAACTTGTAAGAAACACACACACACGCATATAAATA [CACACA_site6518] | 10.7
TATTTTTATTTTCCTTCACACATTTTTTATATTTTT [CACACA_site5830] | 9.83
ATCACATAAAATATGAATATATATTTTATATATATA [CACACA_negctrl_site340] | 9.53
AGAAGGTAAAAACACACACACACATACAAAAAAAAA [CACACA_site3767] | 10.7
ACGCACGAAATAAATACATGCATATTGTAAAAATTA [TGCATGCA_site310] | 9.48

Sequence | gcPBM binding intensity (ln)
TGAACACACGAGCACACACACACATCTATATTTATA [CACACA_site6607] | 11.1
TACATAAATTAAAACACACACACACCCAAAAAAAAA [CACACA_site2261] | 10.5
TATACATACACATACACACATACACCCATACACATA [CACACA_site1746] | 10.6
AAAAAACAGACATACACACACACACGGATATTTATA [CACACA_site7570] | 11.4
AAAATACATAGACACACACACACACGGATATAAATA [CACACA_site7643] | 11.2
AATAATACAAAAGTTCAACAAAAAAAAAAAAAAAAT [CACACA_negctrl_site952] | 9.75
CATATAAATAAACACACACACACATATATATATATA [CACACA_site5309] | 10.5
AAAAAAAAAAAACACACACACATATATATATATATA [CACACA_site732] | 11.1
TTTATTAATGGACACACACACACACCCAAAATAAAA [CACACA_site4294] | 10.5
ATTATTATACACAAATGTACATGTGAATTTTTTTTC [XGTACX_site6982] | 9.63
CACAGACACCCATACACACACATACCCATATATATA [CACACA_site5023] | 10.3
AGTAAGAGGCATTAAGCATGCATATTATTATAAGCA [TGCATGCA_site237] | 9.85
TTTCTAATTATTTCCCTTCAAATATATTAATATCGT [CACACA_negctrl_site429] | 9.55
AAAAACCATGGGCACACACACATAATATATAATATA [CACACA_site1425] | 10.4
TATATATATATATACACACACACACCCATATATATA [CACACA_site2538] | 10.4
CGGTATTTTTTAATTTGTACGCATATACAATAATTA [XGTACX_site8603] | 9.54
AATAATAATGCTTTAACTTTGTTGTTATTTAGAATA [CACACA_negctrl_site1144] | 9.44
CAATTTATAAAGAAAACACACATATACCTATATACA [CACACA_site6710] | 9.85
AAAATACACGCATACACACACACACCGACACATATA [CACACA_site4523] | 10.7
GTATCTCATTATTCGTGTACTAAACACATAAAAATA [XGTACX_site2262] | 9.58
TTTCCCTTGTTGTAAACATGCACAATATTTAGGTAT [TGCATGCA_site49] | 9.75

Sequence | gcPBM binding intensity (ln)
TATATTATATTATACATACACACCCATATAATATGT [CACACA_site869] | 10.1
AAAAAAAAAAAATACACACACATAAAAAAAAAAATA [CACACA_site1858] | 10.9
AAGGATATAACATACACACACACACGGATATAAATA [CACACA_site7867] | 11
AATAAAAAAATAAAATGTACATACAAATAAATAAAT [XGTACX_site5153] | 9.9
AAGAAAAAAAAAATTACACACTGCGGACATACACAA [CACACA_site4838] | 9.98
TTAAAAAAAAAACACACACACATACACATATATATA [CACACA_site3299] | 11.1
ATTTTATTTTTTAAAGGTACAGTTACAGCTTATATA [XGTACX_site7513] | 9.51
AAGGTAAACAGACACACACACATACAAAAAAAAAAA [CACACA_site3768] | 10.8
AACATAATTAAAAATTGTACAGAATTTCAATCGAAA [XGTACX_site7542] | 9.62
TTTTTTATATATGTGTGTGTGTGTGTGTCAAGTTTA [GTGCAC_negctrl_site460] | 11.1
ATTATACACCCGCGCACACACAACAAAAAAAAAAAA [CACACA_site5871] | 11.1
AATGTACACGCACCCACACACAAACAAATATAAATA [CACACA_site7319] | 11.6
CATACATACAAACACACACACACACCGATATATATA [CACACA_site8952] | 10.7
TACCAAAAGAAACACACACACAAAATATATAAATAT [CACACA_site1869] | 10.6
AAATAAAAAGGGTGCACACAAAAATATATATATATA [CACACA_site1728] | 9.94
TTTTTTTTTGAATACAGTACACAAGTGTTAAGTTTA [XGTACX_site7069] | 9.36
AAAACAAACGGACACACACACATATATATATATATA [CACACA_site5924] | 10.5
ACGTTAAAAACAAGTTGTACACAATAAATTATTCTT [XGTACX_site6321] | 9.75
AAATATAAATGGTAATACACATACACACACACATAC [XGTACX_negctrl_site459] | 10.5
AAAATTTAAAGCATGACACACAATTATATTATGTGC [CACACA_site3435] | 9.76
ATAATCCACAAGCACACACACACACCCATATATATA [CACACA_site1268] | 10.6
